# In PubChem BioAssay:
# Biological target: Torsin-1A (Homo sapiens) (UniProt O14656)
# Assay: torsin A mutant lysate binding on microarrays – cell lysate, small-molecule microarray, COS7 lysate, 635/667 nm fluorescence, primary screen (AID 1150);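 further: score pools 667 nm emission and signal to noise measuring lysate protein binding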
# Conditions: COS7 hTOR1A mutant lysate, 635 nm fluorescence, higher = more signal
# Chain of Torsin-1A (Homo sapiens) (O14656 whole entry, looked up): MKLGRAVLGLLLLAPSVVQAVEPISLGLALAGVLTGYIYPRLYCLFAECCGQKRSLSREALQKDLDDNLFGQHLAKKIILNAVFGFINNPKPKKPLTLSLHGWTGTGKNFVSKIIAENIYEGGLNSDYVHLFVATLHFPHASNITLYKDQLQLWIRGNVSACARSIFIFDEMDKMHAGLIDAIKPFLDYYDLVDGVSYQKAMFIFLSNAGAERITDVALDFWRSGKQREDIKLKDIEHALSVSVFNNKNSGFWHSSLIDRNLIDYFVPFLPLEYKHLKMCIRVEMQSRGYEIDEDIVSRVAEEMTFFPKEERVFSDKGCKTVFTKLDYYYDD
row,Compound,composite z-score
1,C=CCOC(=O)[C@@H]1[C@H]2C(=O)O[C@H](c3ccccc3)[C@H](c3ccccc3)N2[C@H](c2ccc(OCCOC(=O)[C@H]3C[C@H]4C(=O)N5CCC[C@H]5C(=O)N4[C@H]3c3ccc(O)cc3)cc2)[C@@]12C(=O)Nc1ccccc12,0.283
2,C[C@@H]1CC[C@H]2C(=O)N3[C@@H](CC[C@@H](C)[C@@H]3c3cccc(N4CCOCC4)c3)C(=O)N2[C@H]1c1cccc(N2CCOCC2)c1,0.312
3,COc1ccc(-c2ccccc2[C@@H]2N[C@H](C(=O)O)CC[C@H]2C)cc1,0.272
4,CN1CCC(CCCO)=CC1C1CC1 (stereo unspecified),0.0677
5,C=CCC(OC(C)=O)[C@@H]1[C@@H](N(Cc2cc3ccccc3o2)C(=O)c2ccc(C)cc2)c2cc(OCCCO)ccc2N1C(=O)c1ccc2ccccc2n1 (stereo partly specified),-0.368
6,C[C@H]1COC(=O)[C@H](Cc2ccccc2)NC(=O)[C@@H](C)COC(=O)[C@H](Cc2ccccc2)NC1=O,0.654
7,CCN1C(C)=C(C(=O)OC)[C@@H](c2ccccc2)N2C(=O)[C@@]3(C(=O)OC)O[C@@]12[C@@H]1C(=O)N(c2ccccc2)C(=O)[C@@H]13,0.644
8,CCCC/C=C/[C@H]([C@@H](O)Cc1ccccc1)N(CC#Cc1ccccc1)Cc1ccccc1Br,-0.242
9,Cc1ccc(S[C@]2(C(=O)NCCCN(C)C)CC(=O)N(C3CCCCC3)[C@@H]2c2ccc(CO)cc2I)cc1,0.0812
10,CO[C@@H]1COC(=O)[C@H](C)NC(=O)CC=C[C@@H](C)[C@H](NS(=O)(=O)c2ccc(C)cc2)COC(=O)CC=C[C@@H]1C,0.252
11,C=CCNC(=O)[C@H]1[C@@H]2C(=O)O[C@@H](c3ccccc3)[C@@H](c3ccccc3)N2[C@@H](c2ccccc2OCCO)[C@]12C(=O)N(C(=O)OCCOC)c1ccc(C#CCC(C(=O)OC)C(=O)OC)cc12,0.946
12,CC(=O)NCCCC[C@@H]1NC(=O)[C@@H]2C[C@H](C(=O)NCCCCCCN(C)C)[C@H](c3ccc(O)cc3)N2C1=O,1.52
13,O=C(NCC(O)CO)[C@]1(Cc2ccccc2)N=C(c2ccc(OCCCO)cc2)O[C@@H]1c1ccccc1 (stereo partly specified),1.81
14,C[C@H]1NC(=O)[C@@H](C)NC(=O)[C@@]23C(=O)N[C@@H](Cc4ccccc4)C2[C@H](C)[C@@]2(C)O[C@H]2C3/C=C/C/C=C\CNC1=O (stereo partly specified),-0.354
15,CC(C)N1CC=CC23O[C@@H]4/C=C\CCCOC(=O)C4[C@H]2C(=O)N(CCO)[C@@H]3C1=O (stereo partly specified),-0.582
16,C=CC[C@]1(C(=O)O)N=C(c2ccc(OCCCO)cc2)O[C@H]1c1ccccc1,-0.0649
17,CC(C)CNC(=O)[C@@]1(C)c2ccccc2C(=O)N(Cc2ccc(OC(F)(F)F)cc2)[C@H]1c1ccc(CO)cc1,0.316
18,CO[C@H]1COC(=O)[C@H](Cc2ccccc2)NC(=O)CC=C[C@@H](C)[C@H](OC)COC(=O)CC=C[C@@H]1C,0.189

row,Compound,composite z-score
1,C=C(COC)/C(=C/C[C@@H](OC(=O)c1ccncc1)c1ccc(OCCO)cc1)c1cc(C(=O)OC)ccc1OC,0.838
2,CSCC[C@@H]1NC(=O)CC=C[C@@H](C)COC(=O)[C@H](CCSC)NC(=O)CC=C[C@@H](C)COC1=O,0.291
3,O=C1OCC=C[C@H]2OC34C=CCN(Cc5ccccc5)C(=O)[C@H]3N(CCCCCO)C(=O)[C@@H]4[C@@H]12 (stereo partly specified),-0.605
4,Cc1ccc(S[C@]2(C(=O)NCCN3CCOCC3)CC(=O)N(C3Cc4ccccc4C3)[C@@H]2c2ccc(CO)cc2I)cc1,-0.131
5,COC(=O)C[C@H]1O[C@]2(C(=O)N(C)c3ccccc32)[C@@H](C)[C@@H]1[Si](C)(C)c1ccc(OC)cc1,0.236
6,CC/C=C/C(=O)N(C[C@@H]1CCCO1)[C@@H]1CC(C(=O)NCCO)=C[C@H](Oc2c(I)cc(CO)cc2OC)[C@H]1O,0.267
7,C=C[C@H](OC)[C@@H](OC(=O)Nc1ccc(SC)cc1)c1ccc(OC)c(O)c1,0.157
8,CN1C2C=C(c3ccc(CO)cc3)C(C3C(=O)N(C(N)=O)C(=O)C32)C1c1cccs1 (stereo unspecified),0.782
9,C=CCN(C(=O)C1N(c2ccc(CCO)cc2)C(=O)C2C(C(=O)O)C3C=CC21O3)C(C)(C)C (stereo unspecified),-1.77
10,C=CCC1=C[C@H]2[C@H]([C@@H]3C=C[C@]2(CC=C)C(=O)[C@]32CO2)[C@@]2(CO2)C1=O,-0.0031
11,Cc1ccc(S[C@]2(C(=O)O)CC(=O)N(Cc3ccccc3)[C@@H]2c2ccc(CO)cc2)cc1,0.12
12,CCCNC(=O)[C@@H]1c2ccccc2C(=O)N(Cc2cc(F)cc(C(F)(F)F)c2)[C@H]1c1ccc(CO)cc1,0.457
13,O=C1c2ccccc2[C@](Cc2ccccc2I)(C(=O)O)[C@H](c2ccc(CO)cc2)N1C1CCCCC1,0.76
14,[N-]=[N+]=NCc1ccccc1C[C@]1(C(N)=O)N=C(c2ccc(OCCCO)cc2)O[C@H]1c1ccccc1CN=[N+]=[N-],0.369
15,CO[C@H]1COC(=O)[C@H](C)NC(=O)CC=C[C@@H](C)[C@H](NS(=O)(=O)c2ccc(C)cc2)COC(=O)[C@@H](OCc2ccccc2)C=C[C@@H]1C,0.316
16,COC(=O)c1c(CC[C@@H](CO)NC(=O)N[C@H](Cn2cc(-c3cncn3C)nn2)C(C)C)oc(C(C)=O)c1C(=O)OC,0.368
17,C=C(COC)/C(=C/C[C@@H](OC(C)=O)c1cccc(OCCO)c1)c1cc(C(=O)OC)ccc1OC,-0.0193
18,CC(C)[Si]1(C(C)C)O[C@@H](c2ccccc2)c2cc(C3CC3)nc(-c3ccc(Oc4ccccc4)cc3)c21,-0.0373
